Structures are written as SMILES. This is part of a sample that, as a whole, favours compounds with a hit. Of some 83,000 tested, about 20% had one in any assay.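 Single-concentration screen, 48 h exposure, 96-well plates. Endpoint: percent growth. Below 10 = active.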 A number with no mark means an inactive call. Activity calls are given as the source filed them.

Results on 7 molecules are retold here after PubChem BioAssay (NCI).

Test systems include DU-145 prostate; K-562 leukemia; MALME-3M melanoma; MDA-MB-231 breast; RXF 393 renal; SF-268 CNS; SF-295 CNS; SF-539 CNS; UACC-257 melanoma; M14 melanoma; HCT-15 colon; HT29 colon; SNB-75 CNS; SNB-19 CNS; U251 CNS; PC-3 prostate; SK-MEL-5 melanoma; UACC-62 melanoma; LOX IMVI melanoma; SK-MEL-28 melanoma.
Holding throughout (assay): NCI-60 one-dose screen, 48 h (100 = growth as untreated, 0 = no growth, -100 = all killed)
Common to all, as to conditions: 10 µM unless noted

Take `COc1ncc(-c2ccc3nccc(C#CCCCCC(=O)NO)c3c2)cc1NS(=O)(=O)c1ccc(F)cc1F`: the growth with DU-145 prostate was 12.4%; in the assay with K-562 leukemia it was 17.3%; with MALME-3M melanoma, -40.5% (active); in the assay with MDA-MB-231 breast, -11.8% (active); in the assay with RXF 393 renal, -56.6% (active); in the assay with SF-268 CNS it was -11.6% (active). Further, the growth is -9.35% (active) in the assay with SF-295 CNS; -45.7% (active) with SF-539 CNS; -16.4% (active) in the assay on UACC-257 melanoma; -48.7% (active) with M14 melanoma; 24.9% with HCT-15 colon; 7.04% (active) in the assay on HT29 colon. In addition, the growth was -15.3% (active) in the assay with SNB-75 CNS; 4.98% (active) in the assay on SNB-19 CNS; -14% (active) with U251 CNS; 7.68% (active) with PC-3 prostate; -97.3% (active) in the assay with SK-MEL-5 melanoma; -37.3% (active) with UACC-62 melanoma. The growth was -69.4% (active) in the assay on LOX IMVI melanoma and -27.9% (active) with SK-MEL-28 melanoma.
Turning to `C=C(C)C1CCC2(C(=O)O)CCC3(C)C(CCC4C5(C)CCC(OC(=O)NCc6ccccc6)C(C)(C)C5CCC43C)C12` (stereo not given), the growth in the assay on DU-145 prostate was 56.2%; in the assay with K-562 leukemia, 28.5%; with MALME-3M melanoma it was 72.1%; with MDA-MB-231 breast it was 53.6%; in the assay with RXF 393 renal, 60.2%; with SF-268 CNS, 65.4%. Moreover, the growth in the assay on SF-295 CNS was 41.9%; in the assay with SF-539 CNS, 53.5%; in the assay on UACC-257 melanoma, 29.3%; with M14 melanoma, 45.6%; in the assay with HCT-15 colon it was 40.8%; with HT29 colon it was 43.5%. Moreover, the growth with SNB-75 CNS is 75.7%; in the assay on SNB-19 CNS, 65.4%; with U251 CNS, 40.6%; in the assay with PC-3 prostate it was 41.2%; in the assay on SK-MEL-5 melanoma, 28.4%; in the assay with UACC-62 melanoma it was 33.9%. The growth with LOX IMVI melanoma is 39.8%; in the assay with SK-MEL-28 melanoma, 61.5%.
On to `Nc1nc(Cl)c2ncn(Cc3cc4c(cc3I)OCO4)c2n1`, for which the growth in the assay on DU-145 prostate is 52.8%; in the assay with K-562 leukemia it was 15.9%; in the assay on MALME-3M melanoma, 63.7%; in the assay with MDA-MB-231 breast, 40.9%; in the assay with RXF 393 renal, 66.3%; in the assay on SF-268 CNS, 62.1%. Moreover, the growth with SF-295 CNS is 42.5%; with SF-539 CNS, 46.5%; with UACC-257 melanoma it was 81.4%; in the assay on M14 melanoma, 76%; in the assay on HCT-15 colon, 25.1%; in the assay on HT29 colon, 9.61% (active). The growth in the assay with SNB-75 CNS was 73.5%; with SNB-19 CNS it was 61.9%; with U251 CNS it was 53.5%; in the assay on PC-3 prostate, 39.1%; with SK-MEL-5 melanoma, 72%; in the assay with UACC-62 melanoma, 45.7%. Besides, the growth with LOX IMVI melanoma was 11.8%; in the assay with SK-MEL-28 melanoma, 87.7%.
For the molecule `O=C(N=c1n(-c2ccccc2)nc2n1CCN2C1=NCCN1)c1ccc(Cl)cc1`, the growth in the assay on DU-145 prostate was 95.7%; in the assay on K-562 leukemia, 71.9%; in the assay with MALME-3M melanoma it was 91.3%; in the assay with MDA-MB-231 breast it was 69.5%; in the assay on RXF 393 renal, 61.9%; in the assay with SF-268 CNS, 83.8%. Moreover, the growth was 97.1% in the assay on SF-295 CNS; 77.8% with SF-539 CNS; 102% with UACC-257 melanoma; 107% in the assay on M14 melanoma; 82.5% in the assay with HCT-15 colon; 67.5% with HT29 colon. The growth in the assay on SNB-75 CNS was 66.3%; with SNB-19 CNS, 91.9%; in the assay with U251 CNS, 80.8%; in the assay on PC-3 prostate it was 72.7%; in the assay on SK-MEL-5 melanoma, 65.6%; in the assay with UACC-62 melanoma, 64.1%. Besides, the values for the growth with LOX IMVI melanoma and with SK-MEL-28 melanoma were 61.2% and 81.3%, respectively.
With `c1cc2ccc3cc2cc1CNCCN1CCNCc2ccc4ccc(cc4c2)CNCCN(CCNC3)CCNCc2ccc3ccc(cc3c2)CNCC1`, the growth is -10.1% (active) in the assay with DU-145 prostate; 12.6% in the assay on K-562 leukemia; -13% (active) in the assay on MALME-3M melanoma; -23.7% (active) in the assay on MDA-MB-231 breast; 11.4% in the assay with RXF 393 renal; -13.6% (active) in the assay on SF-268 CNS. The growth is 66.8% in the assay on SF-295 CNS; -41% (active) in the assay on SF-539 CNS; 100% in the assay on UACC-257 melanoma; 96.3% in the assay with M14 melanoma; 94.5% in the assay on HCT-15 colon; 1.47% (active) with HT29 colon. In addition, the growth in the assay with SNB-75 CNS is -12.6% (active); in the assay on SNB-19 CNS it was -7.68% (active); with U251 CNS, -4.66% (active); in the assay on PC-3 prostate, -0.11% (active); with SK-MEL-5 melanoma, 88.6%; in the assay on UACC-62 melanoma, 30.1%. Further, the growth in the assay with LOX IMVI melanoma was -7.72% (active); in the assay with SK-MEL-28 melanoma it was 62.8%.
`C#C[C@]1(O)CC[C@H]2[C@@H]3CC=C4c5nc(Nc6ccccn6)sc5CC[C@]4(C)[C@H]3CC[C@@]21C`: the growth in the assay on DU-145 prostate was 17.2%; with K-562 leukemia, 2.53% (active); in the assay with MALME-3M melanoma it was 10.9%; in the assay with MDA-MB-231 breast, -23.1% (active); in the assay on RXF 393 renal it was -66% (active); in the assay with SF-268 CNS, -24% (active). For the same molecule, the growth in the assay on SF-295 CNS is -72.2% (active); in the assay with SF-539 CNS, -64.7% (active); in the assay on UACC-257 melanoma it was -54.7% (active); with M14 melanoma it was -35.9% (active); in the assay with HCT-15 colon, 1.7% (active); with HT29 colon, 16.9%. Besides, the growth was -42.4% (active) with SNB-75 CNS; 11% in the assay with SNB-19 CNS; -26.2% (active) in the assay on U251 CNS; -28.6% (active) in the assay with PC-3 prostate; -82.2% (active) in the assay with SK-MEL-5 melanoma; -28.4% (active) in the assay on UACC-62 melanoma. Further, the growth in the assay on LOX IMVI melanoma was -68% (active); in the assay on SK-MEL-28 melanoma, -68.2% (active).
`O=C(Nc1ccc(Oc2ccc(F)cc2)c(Cl)c1)c1cnccn1`: the growth is 79.5% with DU-145 prostate; 21.1% in the assay on K-562 leukemia; 70.1% with MALME-3M melanoma; 58.7% in the assay on MDA-MB-231 breast; 72.3% with RXF 393 renal; 72.2% with SF-268 CNS. The growth in the assay with SF-295 CNS was 72.9%; in the assay on SF-539 CNS it was 67.1%; in the assay on UACC-257 melanoma it was 79.8%; with M14 melanoma, 92.4%; in the assay with HCT-15 colon, 47.7%; with HT29 colon, 23.7%. Further, the growth with SNB-75 CNS is 47.7%; in the assay on SNB-19 CNS, 63.7%; in the assay with U251 CNS, 38.2%; in the assay with PC-3 prostate, 76%; in the assay with SK-MEL-5 melanoma, 49.5%; in the assay with UACC-62 melanoma it was 50.3%. Also, the growth in the assay on LOX IMVI melanoma is 51.5%; in the assay with SK-MEL-28 melanoma it was 76.9%.
